Results on 5 sequences are retold here after article PMC7862700, “An all-to-all approach to the identification of sequence-specific readers for epigenetic DNA modifications on cytosine”.

Assay in all cases: DAPPL (digital affinity profiling via proximity ligation, sequencing); 10 mM Tris-HCl pH 7.5, 50 mM NaCl, 1 mM DTT, 4% glycerol, room temperature, 30 min; GST-TFs on glutathione beads, 16-mer random dsDNA library, 0.1% formaldehyde crosslink after washing; high values mean tight binding
Holding throughout (conditions): protein: recombinant; tags: N-terminal GST; dsDNA, one strand shown

One assay has as its target T1, SPIC (Homo sapiens, UniProt Q8N5J4 1-248).
T1 sequence: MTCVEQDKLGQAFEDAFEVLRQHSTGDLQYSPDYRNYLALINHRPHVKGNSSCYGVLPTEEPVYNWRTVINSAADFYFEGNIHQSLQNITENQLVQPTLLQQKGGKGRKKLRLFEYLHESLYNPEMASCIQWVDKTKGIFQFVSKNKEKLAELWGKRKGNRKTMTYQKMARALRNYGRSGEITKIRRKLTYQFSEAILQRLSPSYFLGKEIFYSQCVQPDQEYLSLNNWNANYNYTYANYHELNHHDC
A digest of the protocol:
(§1)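 Binding signal is given per hexamer as its read frequency for a factor divided by its frequency in the tag-only sample. GST-fused human transcription factors were expressed in yeast, captured on glutathione beads, barcoded with DNA and pooled with that sample, then incubated with 200 nmole of a 16-mer random double-stranded DNA library in Tris/NaCl/DTT/glycerol buffer for 30 min at room temperature. The pools were then washed, crosslinked, proximity-ligated, amplified by PCR and sequenced on an Illumina NextSeq500.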

Another assay deals with T2, GABPA (Homo sapiens, UniProt Q06546 1-454).
T2 sequence: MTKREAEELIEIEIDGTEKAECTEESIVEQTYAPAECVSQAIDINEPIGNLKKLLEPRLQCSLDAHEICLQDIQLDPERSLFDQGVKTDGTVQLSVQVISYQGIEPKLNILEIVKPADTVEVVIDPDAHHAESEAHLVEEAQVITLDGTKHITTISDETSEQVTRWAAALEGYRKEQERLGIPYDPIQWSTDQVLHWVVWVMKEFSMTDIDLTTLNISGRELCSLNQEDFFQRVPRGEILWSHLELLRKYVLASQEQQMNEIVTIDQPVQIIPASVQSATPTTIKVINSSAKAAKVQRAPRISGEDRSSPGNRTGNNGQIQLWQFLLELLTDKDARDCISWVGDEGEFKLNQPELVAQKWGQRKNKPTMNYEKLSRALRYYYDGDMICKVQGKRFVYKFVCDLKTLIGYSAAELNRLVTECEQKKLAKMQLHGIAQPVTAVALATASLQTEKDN
An outline of the steps:
as §1

The target of a further assay is T3, FEV (Homo sapiens, UniProt Q99581 1-238).
T3 sequence: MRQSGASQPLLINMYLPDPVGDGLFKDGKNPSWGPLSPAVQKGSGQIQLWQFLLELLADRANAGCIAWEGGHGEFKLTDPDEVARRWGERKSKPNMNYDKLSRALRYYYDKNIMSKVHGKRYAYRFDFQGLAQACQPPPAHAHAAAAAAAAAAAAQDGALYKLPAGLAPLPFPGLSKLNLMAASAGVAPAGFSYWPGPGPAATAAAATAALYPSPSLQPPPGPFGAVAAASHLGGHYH
An outline of the steps:
as §1

Another assay has as its target ELF4 (Homo sapiens, UniProt Q99607 1-663). A digest of the protocol: as §1
In a further assay the target is T4, ETV2 (Homo sapiens, UniProt O00321 1-342).
T4 sequence: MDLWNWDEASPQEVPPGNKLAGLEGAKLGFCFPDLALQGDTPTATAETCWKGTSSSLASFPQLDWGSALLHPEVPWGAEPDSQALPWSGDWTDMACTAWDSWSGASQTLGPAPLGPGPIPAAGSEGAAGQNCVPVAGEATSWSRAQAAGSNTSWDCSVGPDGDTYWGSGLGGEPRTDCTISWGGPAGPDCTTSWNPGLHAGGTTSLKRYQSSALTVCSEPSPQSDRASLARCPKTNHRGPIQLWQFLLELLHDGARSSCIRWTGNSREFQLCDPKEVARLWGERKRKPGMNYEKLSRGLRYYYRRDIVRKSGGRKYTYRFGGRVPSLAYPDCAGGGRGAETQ
An outline of the steps: as §1

The target in another assay is CRX (Homo sapiens, UniProt O43186 1-299). A digest of the protocol: as §1
Chain of CRX (O43186 whole entry): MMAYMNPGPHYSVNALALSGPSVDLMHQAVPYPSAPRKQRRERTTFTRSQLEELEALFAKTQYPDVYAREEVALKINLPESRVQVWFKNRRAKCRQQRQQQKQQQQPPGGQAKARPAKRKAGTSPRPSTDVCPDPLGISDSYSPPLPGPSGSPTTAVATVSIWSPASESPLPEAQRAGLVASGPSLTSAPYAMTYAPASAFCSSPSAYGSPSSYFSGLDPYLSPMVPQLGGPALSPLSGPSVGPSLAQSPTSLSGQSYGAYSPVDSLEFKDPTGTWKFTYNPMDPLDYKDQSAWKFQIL
The next assay deals with T5, ETS2 (Homo sapiens, UniProt P15036 1-469).
T5 sequence: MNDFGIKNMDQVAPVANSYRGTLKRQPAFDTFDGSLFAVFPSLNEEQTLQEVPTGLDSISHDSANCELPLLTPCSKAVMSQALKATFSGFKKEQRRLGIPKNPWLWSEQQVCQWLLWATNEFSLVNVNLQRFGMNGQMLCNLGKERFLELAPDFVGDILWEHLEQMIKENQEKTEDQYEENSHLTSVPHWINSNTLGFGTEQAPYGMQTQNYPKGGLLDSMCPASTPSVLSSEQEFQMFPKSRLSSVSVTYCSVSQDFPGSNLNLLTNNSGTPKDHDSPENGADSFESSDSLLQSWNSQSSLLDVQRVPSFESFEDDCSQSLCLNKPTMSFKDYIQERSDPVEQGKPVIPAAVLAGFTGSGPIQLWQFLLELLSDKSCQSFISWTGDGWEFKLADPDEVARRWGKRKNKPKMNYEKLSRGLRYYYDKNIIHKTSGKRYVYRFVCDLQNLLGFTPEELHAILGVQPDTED
A digest of the protocol:
as §1

A further assay deals with T6, ETV7 (Homo sapiens, UniProt Q9Y603 1-341).
T6 sequence: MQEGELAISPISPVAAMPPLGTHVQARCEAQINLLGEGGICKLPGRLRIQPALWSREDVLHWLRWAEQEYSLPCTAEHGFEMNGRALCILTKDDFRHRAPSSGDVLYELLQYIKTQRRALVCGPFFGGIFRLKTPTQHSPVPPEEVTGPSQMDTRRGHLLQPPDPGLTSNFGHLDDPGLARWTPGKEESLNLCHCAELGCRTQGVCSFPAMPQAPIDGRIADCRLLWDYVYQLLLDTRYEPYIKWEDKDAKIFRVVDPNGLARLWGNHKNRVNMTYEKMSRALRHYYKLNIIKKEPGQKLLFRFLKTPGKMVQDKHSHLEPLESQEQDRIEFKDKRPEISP
A digest of the protocol: as §1

Another assay deals with T7, ELF5 (Homo sapiens, UniProt Q9UKW6-2 1-255).
T7 sequence: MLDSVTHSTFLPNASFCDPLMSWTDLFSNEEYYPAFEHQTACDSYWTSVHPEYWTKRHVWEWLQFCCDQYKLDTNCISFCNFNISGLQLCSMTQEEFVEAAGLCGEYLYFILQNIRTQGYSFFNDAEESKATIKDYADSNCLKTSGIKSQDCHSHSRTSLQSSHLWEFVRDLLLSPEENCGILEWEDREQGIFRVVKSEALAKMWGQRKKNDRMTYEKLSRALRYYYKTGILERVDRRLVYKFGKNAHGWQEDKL
An outline of the steps:
as §1

A further assay concerns the target SPIB (Homo sapiens, UniProt Q01892 1-262). An outline of the steps:
as §1

A further assay addresses T8, ELK4 (Homo sapiens, UniProt P28324-2 1-405).
T8 sequence: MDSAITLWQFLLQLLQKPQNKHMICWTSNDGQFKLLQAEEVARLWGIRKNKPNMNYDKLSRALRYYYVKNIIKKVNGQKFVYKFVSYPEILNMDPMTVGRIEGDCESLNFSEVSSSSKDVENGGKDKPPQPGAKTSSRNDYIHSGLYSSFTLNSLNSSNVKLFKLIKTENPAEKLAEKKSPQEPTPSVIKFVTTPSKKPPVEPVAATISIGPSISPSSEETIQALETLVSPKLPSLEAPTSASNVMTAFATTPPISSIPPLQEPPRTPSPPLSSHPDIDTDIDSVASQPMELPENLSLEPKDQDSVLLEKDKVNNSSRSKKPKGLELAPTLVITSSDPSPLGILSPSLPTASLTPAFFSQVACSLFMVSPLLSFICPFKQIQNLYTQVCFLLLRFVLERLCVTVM
A digest of the protocol: as §1

Another assay addresses T9, ELF3 (Homo sapiens, UniProt P78545 1-371).
T9 sequence: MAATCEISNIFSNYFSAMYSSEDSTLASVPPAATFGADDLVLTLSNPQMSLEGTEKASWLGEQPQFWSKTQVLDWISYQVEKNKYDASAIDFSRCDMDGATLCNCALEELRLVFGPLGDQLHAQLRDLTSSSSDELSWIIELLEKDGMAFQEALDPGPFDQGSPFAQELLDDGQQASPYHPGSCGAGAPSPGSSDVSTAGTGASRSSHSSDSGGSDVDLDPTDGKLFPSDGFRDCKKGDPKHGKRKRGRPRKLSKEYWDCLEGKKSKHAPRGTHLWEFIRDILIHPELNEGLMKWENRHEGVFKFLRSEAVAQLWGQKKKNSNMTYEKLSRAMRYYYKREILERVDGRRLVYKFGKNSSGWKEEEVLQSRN
A digest of the protocol: as §1

For the next assay, the target named is T10, ETV3 (Homo sapiens, UniProt P41162-2 1-143).
T10 sequence: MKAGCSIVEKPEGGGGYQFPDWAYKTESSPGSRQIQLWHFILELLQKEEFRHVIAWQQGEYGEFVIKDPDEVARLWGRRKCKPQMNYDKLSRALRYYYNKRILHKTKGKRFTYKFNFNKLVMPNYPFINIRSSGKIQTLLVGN
A digest of the protocol: as §1

Chain of ELF4 (Q99607 whole entry): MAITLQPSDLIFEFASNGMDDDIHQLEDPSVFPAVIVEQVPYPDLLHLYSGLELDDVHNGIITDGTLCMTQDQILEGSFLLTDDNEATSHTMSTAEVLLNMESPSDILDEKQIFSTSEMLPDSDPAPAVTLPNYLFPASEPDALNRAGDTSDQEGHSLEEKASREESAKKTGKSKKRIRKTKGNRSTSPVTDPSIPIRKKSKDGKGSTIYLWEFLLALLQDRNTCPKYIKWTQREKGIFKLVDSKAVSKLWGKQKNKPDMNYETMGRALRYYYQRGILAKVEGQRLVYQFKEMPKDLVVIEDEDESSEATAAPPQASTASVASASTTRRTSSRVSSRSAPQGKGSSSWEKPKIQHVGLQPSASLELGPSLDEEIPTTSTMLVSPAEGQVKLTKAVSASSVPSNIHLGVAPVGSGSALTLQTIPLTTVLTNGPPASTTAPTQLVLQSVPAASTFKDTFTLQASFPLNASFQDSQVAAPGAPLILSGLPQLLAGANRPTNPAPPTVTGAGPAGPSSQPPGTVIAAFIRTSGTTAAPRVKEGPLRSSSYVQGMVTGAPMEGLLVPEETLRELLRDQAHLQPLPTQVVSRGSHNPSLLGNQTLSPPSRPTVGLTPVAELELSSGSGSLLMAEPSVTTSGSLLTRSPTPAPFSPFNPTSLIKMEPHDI
Chain of SPIB (Q01892 whole entry): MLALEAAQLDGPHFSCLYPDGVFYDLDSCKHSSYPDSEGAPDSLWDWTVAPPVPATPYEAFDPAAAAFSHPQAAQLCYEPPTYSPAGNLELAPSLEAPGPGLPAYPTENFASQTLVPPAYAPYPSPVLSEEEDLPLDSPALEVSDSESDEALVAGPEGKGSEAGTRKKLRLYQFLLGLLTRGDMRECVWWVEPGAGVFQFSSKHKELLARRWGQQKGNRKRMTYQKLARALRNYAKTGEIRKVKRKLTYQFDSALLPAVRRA

As for CTGGCG, the binding signal with SPIC was 1.09 fold enrichment (6-mer frequency, TF over GST control).
The same measure, in the same setting: the same measure for TCAGAC: 1.11 fold enrichment (6-mer frequency, TF over GST control).
On to AAAGGC, for which the binding signal was 1.1 fold enrichment (6-mer frequency, TF over GST control) with GABPA; 1.01 fold enrichment (6-mer frequency, TF over GST control) with FEV; 1 fold enrichment (6-mer frequency, TF over GST control) with SPIC; 1.04 fold enrichment (6-mer frequency, TF over GST control) with ELF4; 1.04 fold enrichment (6-mer frequency, TF over GST control) with ETV2; 1.03 fold enrichment (6-mer frequency, TF over GST control) with CRX. The binding signal with ETS2 was 1 fold enrichment (6-mer frequency, TF over GST control); with ETV7, 1.03 fold enrichment (6-mer frequency, TF over GST control); with ELF5, 1 fold enrichment (6-mer frequency, TF over GST control).
With GCGCGT, in the assay with SPIC, the binding signal is 1 fold enrichment (6-mer frequency, TF over GST control).
Turning to GTATGA, the binding signal is 1.05 fold enrichment (6-mer frequency, TF over GST control) with SPIB; 1.09 fold enrichment (6-mer frequency, TF over GST control) in the assay with SPIC; 1.03 fold enrichment (6-mer frequency, TF over GST control) in the assay with ELF4; 1.01 fold enrichment (6-mer frequency, TF over GST control) with ELK4; 1.02 fold enrichment (6-mer frequency, TF over GST control) with ELF3; 1.01 fold enrichment (6-mer frequency, TF over GST control) with ETS2. For the same sequence, the binding signal with ETV3 is 1.02 fold enrichment (6-mer frequency, TF over GST control).
